# Screens (PubChem BioAssay)
# OPRM1-OPRD1 inv = inverse agonists of MOR-DOR heterodimerization, primary screen, cell-based, luminescence; Mu-type opioid receptor (Homo sapiens) + Delta-type opioid receptor (Homo sapiens), …; cell-based MOR-DOR heterodimer luminescence, inverse agonism; inhibition, % at 9.3 µM; hit rate 0.21% among 340,000; AID 504357, 2011; in the data active = inhibition above about 22%, passing the limit was not always enough;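 note: 0% = cells with DMSO and 100% = wells without cells with DMSO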
# HTR5A inv ag = HTR5A inverse agonists in luminescence cell assay, primary screen, counter-screen for OPRM1-OPRD1 heterodimer inverse agonist project, full-deck HTS | 5-hydroxytryptamine receptor 5A (Homo sapiens), P47898 | HTR5A cell line, inverse agonism | inhibition, % at 9.3 µM | hit rate 0.083% among 340,000; in the data active = inhibition mostly above about 23%, no sharp cut-off; inactive = mostly below about 18%;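 note: 0% = cells with DMSO and 100% = no-cell wells with DMSO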
# HTR5A ag = HTR5A agonists in luminescence cell assay, primary screen, counter-screen for OPRM1-OPRD1 heterodimer agonist project, full-deck HTS | 5-hydroxytryptamine receptor 5A (Homo sapiens), P47898 | cell-based | activation, % at 9.3 µM | hit rate 0.61% among 340,000 | AID 504692, 2011; in the data active = activation mostly above about 9.5%, no sharp cut-off; inactive = mostly below about 7.6%;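 note: 0% = cells with vehicle only and 100% = reference agonist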
# Bfl-1 A1 inh = caspase 3/7 activation in MEF A1-2A-BIM cells, primary screen, A1 inhibitor project, cell-based, luminescence, HTS. Caspase-Glo 3/7 luminescence, 3 h; percent of clofoctol response, vehicle zero. caspase activation, % (test concentration not listed). hit rate 0.066% among 330,000. AID 2462, 2010;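 active = over half of replicate activation scores above 10%, or exactly half above 10 with the replicate mean above 10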
# OPRM1-OPRD1 ag = agonists of OPRM1-OPRD1 heterodimerization, primary screen, cell-based, luminescence. Mu-type opioid receptor (Homo sapiens) + Delta-type opioid receptor (Homo sapiens), …. cells. activation, % at 9.3 µM. hit rate 0.3% among 340,000; in the data active = activation above about 18%;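 note: 0% = vehicle-treated cells and 100% = reference agonist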
# * marks the source's active call; other numbers are inactive results; . = not tested or not shown. Compounds with a hit are over-represented: about 1.1% of the library has one in this group of screens.
SMILES,OPRM1-OPRD1 inv,HTR5A inv ag,HTR5A ag,Bfl-1 A1 inh,OPRM1-OPRD1 ag
C=CCNC(=O)c1onc(CSc2ccc(F)c(F)c2)c1C(=O)NCC=C,-18,-6,13*,0,3
CC(C)n1nccc1NC(=O)COC(=O)c1ccc(NC(N)=O)cc1,18,-2,1,2,-3
Cc1ccc2nsnc2c1NC(=S)NC(=O)c1ccco1,8,4,-2,0,-1
O=C1Nc2ccc(Br)cc2C1=Nc1cccnc1,.,.,.,0,.
COc1cc(/C=N/Nc2ccc([N+](=O)[O-])cc2S(=O)(=O)N2CCOCC2)cc(OC)c1OC,13,-2,1,-1,-3
C(=C1c2ccccc2-c2ccccc21)c1ccncc1,1,-35,8.9*,.,0
OCCc1ccc(O)cc1,18,-37,10,0,-3
CCOC(=O)CS(=O)(=O)c1nc(-c2ccccc2)cc(C(F)(F)F)n1,17,20,-8,8.7*,-3
CCCCNC(=S)NNC(=O)CCn1nc(C)c(Br)c1C,76*,49*,-10,0,-14
COc1ccc(-n2nnnc2SCC(=O)c2cccc(OC)c2)cc1,1,14,-1,0,0
CC1(CCc2ccccc2)NC(=S)N(c2ccccc2)N1 (centres undefined),10,2,3,-1,-2
Cc1ccc(C(=O)N2CCN(C/C=C/c3ccccc3)CC2)cc1S(=O)(=O)N1CCOCC1,15,-8,-2,.,-4
COc1ccc(-c2nc(NC(=O)C3=NN(c4cccc(C)c4)C(=O)CC3)sc2C)cc1,14,26,3,1,-3
CC(=O)N1CCN(C(=O)COC(=O)/C=C/c2ccc(C(F)(F)F)cc2)CC1,10,22,14*,0,-3
Clc1cc(/C=N\NC2=NCCN2)cc(Cl)n1,.,.,.,0,.
O=C(NCc1ccccn1)c1ccc(Cn2c(=S)[nH]c3ccc(Br)cc3c2=O)cc1,2,-10,4,-1,0
CC(C)(C)NC(=O)NC(=O)COC(=O)c1cccc(F)c1,-23,4,-2,0,3
O=S(=O)(c1ccc2nc(-c3ccccc3)[nH]c2c1)N1CCN(c2ccc(Cl)cc2)CC1,-22,-11,10*,1,4
COc1cccc(C2N(c3ccccc3)CCN2c2ccccc2)c1OC,9,-11,4,1,-2
COc1ccc(N(CC(=O)NC2CCCC2)C(=O)CCC(=O)Nc2cc(C)on2)cc1OC,17,6,1,1,-3
CCOc1cc(C(=O)O/N=C(\N)c2ccc([N+](=O)[O-])cc2)cc(OCC)c1OCC,-55,-41,13*,1,11
CCCN(CC(=O)Nc1ccccc1C)C(=O)c1ccc(C(=O)c2ccccc2)cc1,-12,-20,7,0,2
CC(=O)Nc1cccc(Oc2ncnc3scc(-c4ccc(C(C)C)cc4)c23)c1,-5,-8,1,1,1
COc1ccc(Cc2nnc(NC(=O)Nc3cccc(OC)c3)s2)cc1,-12,-8,2,0,3
CCCc1nnc(NC(=O)CCC(=O)N2CCCCC2CC)s1 (centres undefined),12,-15,9.9*,0,-2
SMILES,OPRM1-OPRD1 inv,HTR5A inv ag,HTR5A ag,Bfl-1 A1 inh,OPRM1-OPRD1 ag
O=C1C2CCCCN2C(=O)N1CCCCN1CCN(c2ccccc2Oc2ccccc2)CC1 (centres undefined),-3,-18,4,1,1
O=S(=O)(Nc1cccc(-c2ccc(N3CCCCCC3)nn2)c1)c1ccc(C(F)(F)F)cc1,-7,13,11*,-1,1
Cc1ccc(C(=O)CSc2nc(C)cc(SCc3nnc(-c4ccccc4)o3)n2)cc1,10,-14,-3,0,-2
O=C(NCc1cccc(F)c1F)C1CCC(=O)N(C2CC2)C1 (centres undefined),18,4,10*,0,-5
CN(CC(=O)Nc1ccc(F)c(F)c1F)C(=O)c1ccc2c(c1)NC(=O)CS2,-4,-26,11,1,1
CCOc1ccc(C(=O)NC(=S)Nc2cccc(NC(=O)c3ccco3)c2)cc1[N+](=O)[O-],29,-7,-3,1,-6
Cc1cc(C(C#N)c2ccc(Cl)cc2)c(Cl)cc1NC(=O)c1cc(I)cc(I)c1O (centres undefined),6,6,-2,5.8*,-1
COc1ccc(-c2nn(-c3ccccc3)cc2C#N)cc1,-9,-35,14*,-1,2
Cc1cc(C)c(C#N)c(SCC(O)CS(=O)(=O)Cc2ccccc2)n1 (centres undefined),-1,-5,12*,0,0
Cc1cc2ccccc2n1CCNC(=O)COc1ccccc1,-170,-28,1,0,31*
Cc1ccc(N(CC(=O)N/N=C/c2cc(C)n(-c3ccccc3C)c2C)S(C)(=O)=O)cc1,-9,-8,3,3,2
O=C1C(=O)N(CCN2CCOCC2)C(c2ccccn2)/C1=C(/O)c1ccccc1 (centres undefined),11,-42,12*,1,-2
CCN1C(=O)/C(=C/C=C2/Sc3ccc4ccccc4c3N2CCO)SC1=S,0,-7,4,0,0
Cc1ccccc1-c1cc2c(nn1)-c1ccccc1C2=O,14,-10,1,-12,-2
CCOc1ccc(-c2nnc(NC(=O)CCCOc3cccc(C)c3)o2)cc1,-46,-25,13*,0,8
COc1ccc(-c2nc(NC(=O)c3n[nH]c(=O)c4ccccc34)sc2C)cc1,1,20,-8,6.7*,0
COc1ccccc1-n1c(SCC(=O)NCC2CCCO2)nc2c([nH]c3ccccc32)c1=O (centres undefined),45*,38*,-12,0,-8
CC1=CC(c2ccccc2)n2nc(NS(=O)(=O)c3ccc(C)cc3)nc2N1 (centres undefined),-7,5,-2,-1,1
O=[N+]([O-])c1c(Nc2ccccc2O)cc(Cl)c2nonc12,29*,8,-12,1,-6
COc1ccc(C2(CNS(=O)(=O)c3ccc(C)cc3)CCOCC2)cc1,7,-6,2,0,-1
COc1cccc(/C=N/NC(=O)CCn2c3ccccc3c3ccccc32)c1,-23,-21,12*,0,4
CC1CCC(NC(=O)C2CCC(CNS(=O)(=O)c3cccc4cccnc34)CC2)CC1 (centres undefined),7,-19,2,1,-1
COc1ccccc1-n1c(=S)sc2c(=O)n(Cc3ccco3)c(SC)nc21,-7,-12,10*,0,1
